Assay outcomes (PubChem BioAssay)
A selection: hits, their analogues and other compounds. The true share with any hit is near 5.4%.
MIN6 prolif = induces beta-cell replication in MIN6 cells; MIN6 cells proliferation, ATPlite luminescence, 48 h; cells starved in 0.2% serum; 100% = growth in 10% serum; proliferation, % at 10 µM; 330,000 tested, 0.29% active;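 active = compounds whose signal lies at least 3.5 SD above the mean of all wells on their plate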;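 note: 0% = DMSO-treated cells in low-serum medium and 100% = 10% serum control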
SMARCA2 activ = activators of SMARCA2 function; MG213 cells, MMTV-luciferase reporter, dexamethasone, overnight; activation, % at 9.1 µM; 370,000 tested, 1% active; in the data active = activation above about 7.8%;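 note: 0% = vehicle wells and 100% = reference activator wells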
Granule exo inh = lytic granule exocytosis inhibition | TALL-104 LAMP-1 surface exposure, flow cytometry; cells stimulated with thapsigargin and PMA | inhibition, % at 10 µM | 360,000 tested, 0.66% active | AID 651702;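 active = inhibition above about 55%, limit read from the data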
ALR H2O2 inh = human ALR oxidase inhibition via reduced H2O2; inhibition, % (no concentration beside the values); P55789; 290,000 tested, 3.8% active; purified ALR, DTT oxidation, H2O2 HRP-luminol luminescence;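 active = mean replicate inhibition above about 79%, with every replicate also reaching it, limit read from the data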
JMJD2C inh = inhibitors of human GASC-1 (JMJD2C) demethylase; Q9H3R0; inhibition, % at 2.35 µM; GST-JMJD2C(1-420) H3K9me3 demethylation, DELFIA europium; 330,000 tested, 0.069% active;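 active = more than half of a compound's replicate wells show inhibition beyond 50%, single wells judged on their own value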;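 note: signal counts dimethyl H3K9 product captured on neutravidin plate; 0% = median of DMSO wells and 100% = 0.3 times that DMSO median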
Target sequence (Q9H3R0 1-420 limits assumed): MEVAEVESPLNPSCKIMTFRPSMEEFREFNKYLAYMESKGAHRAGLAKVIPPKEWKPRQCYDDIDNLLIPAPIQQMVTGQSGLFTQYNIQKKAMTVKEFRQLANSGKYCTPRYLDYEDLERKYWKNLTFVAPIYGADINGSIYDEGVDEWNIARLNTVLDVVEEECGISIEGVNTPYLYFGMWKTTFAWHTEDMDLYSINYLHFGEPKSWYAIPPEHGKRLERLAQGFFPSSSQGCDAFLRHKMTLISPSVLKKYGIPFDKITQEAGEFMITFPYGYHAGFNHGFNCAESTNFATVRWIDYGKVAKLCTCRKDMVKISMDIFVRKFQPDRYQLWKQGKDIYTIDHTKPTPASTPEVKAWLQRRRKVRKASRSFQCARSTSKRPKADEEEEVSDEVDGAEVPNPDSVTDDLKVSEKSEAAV
PfM18AAP inh = PfM18AAP enzyme inhibition; AID 1822; 290,000 tested, 1.2% active; recombinant PfM18AAP, H-Glu-NHMec fluorogenic cleavage; inhibition, % at 7.35 µM;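 active = inhibition above the campaign mean inhibition over all tested compounds plus 3 SD, cut at about 28% in these data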;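 note: 0% = plate median of test compound wells and 100% = 2 mM ZnCl2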
* hit, by the source's call; x = no result given.

SMILES	MIN6 prolif	SMARCA2 activ	Granule exo inh	ALR H2O2 inh	JMJD2C inh	PfM18AAP inh
COc1ccccc1N(Cc1ccccc1)S(=O)(=O)c1cc(C(=O)O)ccc1Cl	-1.3	-2.4	1.6	92.1*	0.1	6.8
CN(CC(=O)Nc1cc([N+](=O)[O-])ccc1Cl)Cc1ccc(Br)cc1	0.0	-2.1	9.1	3.9	9.7	2.8
CN(Cc1ccccc1)C(=O)OCc1cn(Cc2ccc(F)cc2F)nn1	x	-1.2	x	x	x	x
COc1ccccc1Oc1ccc2c(c1)C(=O)N(c1cccc(O)c1)C2=O	-1.5	-0.5	-6.2	-3.8	-17.3	31.0*
COC(=O)[C@H](CC(C)C)N(Cc1cn(CC2CCCCC2)nn1)S(=O)(=O)c1ccc(F)cc1Br	x	1.9	x	x	x	x
Nc1cc(OC(=O)c2ccco2)nn1S(=O)(=O)c1ccc(F)cc1	-2.9	1.5	-0.4	97.6*	136.3	19.3
COc1ccc(-c2nnc(SCC(=O)Nc3ccccc3OC)o2)cc1	-4.3	4.3	-0.6	-4.3	-19.5	14.0
Cc1cc(N/N=C/c2ccncc2)nc2ccccc12	x	-1.3	-0.2	x	1.5	1.7
N#Cc1c(SCC(=O)Nc2cccc(F)c2)sc2c(O)cc(=O)[nH]c12	0.8	-0.3	1.0	98.8*	-14.9	11.5
O=c1c(O[C@@H]2O[C@H](CO)C(O)C2O)c(-c2ccc(O)c(O)c2)oc2cc(O)cc(O)c12 (some centres not stated)	1.8	x	22.5	99.6*	-10.7	x
CSc1nsc(SCC(=O)Nc2ccc(NC(C)=O)cc2)n1	-2.4	-1.2	-6.2	6.6	19.1	-10.9
COc1ccc(-c2nc(CS(=O)CC(=O)NCCCN3CCCC3)c(C)o2)cc1OC (configuration not stated)	-0.8	-4.7	-1.6	98.8*	14.4	10.0
O=C(CN1CC[n+]2c(-c3cccs3)csc21)c1ccc(-c2ccccc2)cc1	-6.6	-6.3	5.0	51.2	-22.7	-0.8
Cc1onc(-c2ccccc2)c1C(=O)N1CCN(C(=O)C(=O)c2cccc(C(F)(F)F)c2)CC1	x	-3.1	x	x	x	x
COc1ccc(O)c(CNc2ccccc2F)c1	-4.7	-1.8	-2.0	98.7*	5.3	-10.0
COc1cc(C(=O)Nc2c(C(=O)O)[nH]c3ccc(C)cc23)cc(OC)c1OC	-2.0	-2.3	-8.2	95.7*	-0.1	-5.8
CCCn1nnnc1SCC(=O)NCc1ccc2c(c1)OCO2	-0.6	2.7	-2.0	-4.6	62.3*	-1.1
Cc1ccc(CNC(=O)CCS(=O)(=O)c2cc3c(cc2Br)CCN3C(=O)C2CC2)o1	x	-0.5	x	x	x	x
Cc1cc(NC(=O)COC(=O)COc2ccc(C(=O)c3ccccc3)cc2)no1	1.5	-0.5	-2.8	-3.1	-10.3	-0.6
c1ccc(CCn2nnc(-c3ccc(N4CCOCC4)cc3)n2)cc1	x	-4.6	x	x	x	x
Cn1ccnc1SCC(=O)c1c[nH]c2ccccc12	-1.0	4.8	-0.1	96.2*	-3.8	2.7
COc1cc2[nH]c3c(N4CCN(c5ccccn5)CC4)ncnc3c2cc1OC	-6.9	x	51.9	98.6*	1.4	5.1
Clc1ccc(-n2c(SCc3cccc4ccccc34)nnc2-c2ccccn2)cc1	x	-6.8	x	x	x	x
O=C(CCC(=O)Nc1nnc(C2CCCCC2)s1)Nc1ccc(F)cc1	-1.3	0.3	-9.5	-7.0	0.0	29.2*
O=C(NCc1ccco1)c1ccc2c(c1)N(Cc1ccccc1)CCS2	-2.0	-2.7	-2.7	97.8*	0.9	3.1
Cc1cc(C(=O)Nc2nnc(C3CCCCC3)s2)no1	0.1	-1.1	4.6	86.4*	0.9	-0.4
COc1ccc(S(=O)(=O)N2CCCc3nc(-c4ccccc4)ccc32)cc1	x	-2.7	x	x	x	x
O=c1[nH]c2ccc(NC(=S)Nc3ccccc3)cc2[nH]1	-2.9	-1.4	-2.1	90.3*	22.3	1.0
